Compounds with a hit are over-represented: about 21% of the library has one in this group of screens.
NS1 function inh: influenza NS1 inhibition. hit rate 0.4% among 270,000. AID 2326. Potency, µM (doses to about 46.1 µM), inactives show at the highest dose activity, positive = more growth; calls by dose curve; further: potency means the concentration at half of the fitted maximal effect; actives are rising curves; nearly all actives have a fitted effect of over 50% in size
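In this qHTS, NS1 from influenza A is expressed in budding yeast, where it slows growth. Cells are switched from glucose to 2% galactose medium (pH 6.0, -URA), treated with compound, and growth recovery is read at OD600.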
Cycloheximide cs: affects cycloheximide protein synthesis inhibition readout, counter-screen; max response, %; AID 2314; cell reporter, cycloheximide protein synthesis inhibition counterscreen; hit rate 12% among 300,000; in the data active means max response mostly above about 13%, no sharp cut-off; inactive means mostly below about 14%; further: read at 38.3 µM for the half of the compounds with a filed dose; 0% is about no effect
Pf growth 96h: P. falciparum growth inhibition at 96 hour, primary screen for plastid delayed-death inhibitors. Potency, µM (titrated, usually from 28.7 µM), without a hit: at the top dose activity change, negative = inhibition, most hits filed as inhibitors. AID 504834. hit rate 6.9% among 320,000. P. falciparum luciferase reporter growth, 96 h; further: potency means the concentration at half of the fitted maximal effect; on the % scale 0 is the no-effect control and ±100 the full control effect
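Delayed-death screen, second-generation endpoint: infected erythrocytes, 2% hematocrit, 0.05% parasitemia final; 96 hours at 37 C, 5% CO2; luciferase detection reagent; luminescence decrease equals reduced growth.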
Shiga inhibitor: Shiga toxin inhibition; Vero cells, Shiga toxin protein synthesis inhibition reporter; inhibition, % at 38.7 µM; hit rate 9.2% among 290,000; in the data active means inhibition mostly above about 28%, no sharp cut-off; inactive means mostly below about 43%; further: 0% is about no effect
Pf growth 48h: inhibits P. falciparum growth in the first generation, 48 h; P. falciparum luciferase growth in erythrocytes, 48 h; Potency, µM (highest dose often 28.7 µM), for the others: at the highest dose activity change, negative = inhibition, hits mostly inhibitors; hit rate 5.9% among 310,000; AID 504832; further: potency means the concentration at half of the fitted maximal effect; on the % scale 0 is the no-effect control and ±100 the full control effect
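Cell-based growth assay: transgenic P. falciparum expressing firefly luciferase, cultured in red cells within RPMI 1640 containing 0.5% w/v Albumax, 24 mM bicarbonate and gentamycin. A drop in luciferase activity indicates inhibition.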
Active calls of the source: *. Unless noted, the call rests on the fitted dose curve; in most records, active means well fitted inhibition curve with a large enough effect; inconclusive means small, poorly fitted or top-dose-only effect, or another doubt; inactive means no such curve, though single readings can be large or run the other way.

For COc1cccc(NC(=O)CSC2=NN3CCCC(=O)N=C3S2)c1 the results were NS1 function inh 1%, Cycloheximide cs -1, Pf growth 96h 3%, Shiga inhibitor 26 and Pf growth 48h -10%.
Screening COc1cc(C2/C(=C(\O)c3ccc4c(c3)CC(C)O4)C(=O)C(=O)N2CCN2CCOCC2)cc(OC)c1OC (stereo unspecified) returned NS1 function inh 17%, Cycloheximide cs 1, Pf growth 96h inconclusive, Shiga inhibitor -7 and Pf growth 48h 0%.
`CCOc1ccc(NC(=O)NCCCCc2ccccc2)cc1` gave NS1 function inh 4%, Cycloheximide cs 0, Pf growth 96h 4%, Shiga inhibitor 13 and Pf growth 48h 4%.
`CCC(C)N1C(=O)/C(=C/c2c(NCCCOC(C)C)nc3c(C)cccn3c2=O)SC1=S` (stereo unspecified) gave NS1 function inh -3%, Cycloheximide cs -3, Pf growth 96h inconclusive, Shiga inhibitor 10 and Pf growth 48h 1.2µM*.
For COc1ccc(S(=O)(=O)N(C)C)cc1NC(C)C(=O)Nc1cccc(C#N)c1 (stereo unspecified) the results were Cycloheximide cs -2, Pf growth 96h inconclusive, Shiga inhibitor 8 and Pf growth 48h 2.9µM*.
`COc1ccc(OC)c(C(c2nnnn2CCc2ccccc2)N2CCN(c3ccccc3)CC2)c1` (stereo unspecified) gave NS1 function inh -1%, Cycloheximide cs -2, Shiga inhibitor 1 and Pf growth 48h 9.3µM*.
CC(NC(=O)CCCc1nnc2n(C)c(=O)c3sccc3n12)c1ccccc1 (stereo unspecified) was read as NS1 function inh 6%, Cycloheximide cs 1, Pf growth 96h 13µM*, Shiga inhibitor -2 and Pf growth 48h 15%.
`CCc1ccc2ncc(S(=O)(=O)c3ccc(C)c(C)c3)c(N3CCCC3)c2c1` gave NS1 function inh -33%, Cycloheximide cs -1, Pf growth 96h 0%, Shiga inhibitor -8 and Pf growth 48h 23%.
For Cc1ccc2nc(N(CCCN(C)C)C(=O)c3ccc(S(=O)(=O)N4CCCCCC4)cc3)sc2c1 the results were NS1 function inh 3%, Cycloheximide cs -3, Pf growth 96h inconclusive, Shiga inhibitor -7 and Pf growth 48h 13µM*.
For O=C1NC(CCc2ccccc2)C(=O)N1CCOc1ccccc1 (stereo unspecified) the results were NS1 function inh 3%, Cycloheximide cs -2, Pf growth 96h 17%, Shiga inhibitor 13 and Pf growth 48h 67%.
For CCOC(=O)c1ccc(COc2ccc(C(C)C)cc2)o1 the results were NS1 function inh -6%, Cycloheximide cs 73*, Pf growth 96h 5%, Shiga inhibitor 102* and Pf growth 48h 215%.
Screening COc1ccc(NC(=S)NCc2cccs2)cc1 returned NS1 function inh -4%, Cycloheximide cs 19*, Pf growth 96h inconclusive, Shiga inhibitor 47* and Pf growth 48h 18%.
For CCOc1ccc(N2C(=O)c3ccccc3C2O)cc1 (stereo unspecified) the results were NS1 function inh -17%, Cycloheximide cs 45, Pf growth 96h inconclusive and Shiga inhibitor 64*.
CCOC(=O)C1=C(c2ccccc2)O/C(=C(\C(=O)OC)C(F)(F)F)S1 was read as NS1 function inh 4%, Cycloheximide cs 0, Pf growth 96h 9.3µM* and Shiga inhibitor -4.
Screening Cc1nc(CCNC(=O)c2ccccc2)cs1 returned NS1 function inh -57%, Cycloheximide cs 17*, Pf growth 96h 43%, Shiga inhibitor 17 and Pf growth 48h 26%.
`COc1cccc(-c2cc(C(=O)NCCCN3CCOCC3)no2)c1` gave NS1 function inh 1%, Cycloheximide cs -2, Pf growth 96h 95%, Shiga inhibitor 4 and Pf growth 48h 6%.
`COc1cc(NS(=O)(=O)c2ccc(NC(=O)Cc3ccccc3)cc2)nc(OC)n1` gave NS1 function inh 7%, Cycloheximide cs -4, Pf growth 96h 29%, Shiga inhibitor -8 and Pf growth 48h 14%.
`Cc1ccccc1NC(=O)NC1CCCc2ccccc21` (stereo unspecified) gave NS1 function inh 11%, Cycloheximide cs 5, Pf growth 96h inconclusive, Shiga inhibitor -2 and Pf growth 48h inconclusive.
`O=C(CN1C(=O)/C(=C/c2ccco2)SC1=S)NC1CCS(=O)(=O)C1` (stereo unspecified) gave NS1 function inh 10%, Cycloheximide cs 1, Pf growth 96h inconclusive, Shiga inhibitor -18 and Pf growth 48h 22%.
Screening C=CCn1c(SC(C)C(=O)c2c(N)n(C)c(=O)n(C)c2=O)nnc1-c1ccoc1C (stereo unspecified) returned Pf growth 96h 8.3µM* and Pf growth 48h 12µM*.
For CN(CCCCCCCCCCN(C)C(=O)Oc1cccc([N+](C)(C)C)c1)C(=O)Oc1cccc([N+](C)(C)C)c1 the results were Pf growth 96h 0.074µM* and Pf growth 48h 0.12µM*.
`O=C(NCc1cccs1)c1cc(-c2cccc(Cl)c2)on1` gave NS1 function inh -4%, Cycloheximide cs 26*, Pf growth 96h 14%, Shiga inhibitor 44* and Pf growth 48h 70%.

From PubChem BioAssay
